Screens (PubChem BioAssay)
A selection: hits, their analogues and other compounds. The true share with any hit is near 1.8%.
PME-1 primary – blocks human protein phosphatase methylesterase 1. Q9Y570. recombinant PME-1, FP-Rh probe fluorescence polarization. inhibition, % at 5.9 µM. 320,000 tested, 0.53% active;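 active = inhibition above the campaign mean of all compounds plus 3 SD, cut at about 26% in these data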;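 also: competitive labeling of PME-1 active site by serine hydrolase directed probe; 0% = PME-1 with DMSO and 100% = wells lacking PME-1 enzyme; inhibitors block probe labeling so polarization falls and inhibition rises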
LYPLA1 counter – counter-screen for PME1 inhibitors: inhibitors of human LYPLA1. recombinant LYPLA1, FP-Rh probe fluorescence polarization. inhibition, % at 5.9 µM. O75608. 320,000 tested, 0.16% active. AID 2174;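 active = inhibition above the mean of all tested compounds plus 3 SD, set per campaign, cut at about 14% in these data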;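 also: inhibitors block serine hydrolase probe labeling of LYPLA1 so polarization falls; 0% = enzyme with DMSO and 100% = wells lacking LYPLA1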
GSTO1 counter – GSTO1 inhibition, counter-screen for RBBP9 inhibitors | P78417 | inhibition, % at 5.96 µM | recombinant GSTO1, activity-based probe fluorescence polarization | 300,000 tested, 1.1% active | AID 1974;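 active = inhibition above the campaign mean inhibition plus 3 SD, cut at about 35% in these data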;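 also: 0% = GSTO1-1 with DMSO and 100% = wells lacking GSTO1-1 enzyme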
LYPLA2 counter – LYPLA2 (human) inhibition in PME1 counter-screen | recombinant LYPLA2, FP-Rh probe fluorescence polarization | AID 2177 | O95372 | 320,000 tested, 0.38% active | inhibition, % at 5.9 µM;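 active = inhibition above the screen-wide mean plus 3 SD, limit set per campaign, cut at about 26% in these data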;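 also: 0% = LYPLA2 with DMSO and 100% = wells lacking LYPLA2 enzyme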
Fam108B counter – blocks mouse Fam108B hydrolase in RBBP9 counter-screen | recombinant Fam108B, FP-Rh probe fluorescence polarization | inhibition, % at 9.51 µM | 300,000 tested, 0.33% active;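 active = inhibition above the screen mean inhibition plus 3 SD, computed separately per campaign, cut at about 18% in these data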;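 also: inhibitors lower polarization as less probe binds the enzyme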
PAD4 inh – PAD4 (human) enzyme inhibition. recombinant PAD4, RCA probe fluorescence polarization. Q9UM07. inhibition, % at 6.36 µM. AID 485272. 330,000 tested, 0.41% active;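 active = percent inhibition above a cutoff equal to the mean of all tested compounds plus 3 SD, cut at about 15% in these data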;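 also: 0% = PAD4 with RCA probe and DMSO and 100% = probe without PAD4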
Target sequence (Q9UM07 whole entry, looked up): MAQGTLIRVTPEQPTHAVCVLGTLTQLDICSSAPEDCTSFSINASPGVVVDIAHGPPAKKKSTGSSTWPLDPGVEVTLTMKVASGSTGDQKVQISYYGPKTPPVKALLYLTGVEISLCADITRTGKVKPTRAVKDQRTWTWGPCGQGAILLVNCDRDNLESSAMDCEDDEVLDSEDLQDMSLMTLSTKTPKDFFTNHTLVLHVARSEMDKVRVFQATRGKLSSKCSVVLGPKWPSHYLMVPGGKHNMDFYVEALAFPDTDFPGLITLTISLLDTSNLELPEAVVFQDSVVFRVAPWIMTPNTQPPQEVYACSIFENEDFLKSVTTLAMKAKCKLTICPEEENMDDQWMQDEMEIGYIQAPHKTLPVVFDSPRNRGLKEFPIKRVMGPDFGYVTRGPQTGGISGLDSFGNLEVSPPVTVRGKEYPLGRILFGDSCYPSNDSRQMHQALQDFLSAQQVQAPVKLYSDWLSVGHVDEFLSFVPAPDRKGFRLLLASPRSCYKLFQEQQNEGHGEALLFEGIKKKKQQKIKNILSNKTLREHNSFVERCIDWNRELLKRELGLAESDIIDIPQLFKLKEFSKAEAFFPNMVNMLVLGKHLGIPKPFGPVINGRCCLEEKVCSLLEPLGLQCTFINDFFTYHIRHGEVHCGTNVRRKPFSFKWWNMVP
Fam108b inh conf – Fam108b (mouse) hydrolase inhibition, confirmation assay | shares compounds with Fam108B counter | recombinant Fam108b, FP-Rh probe fluorescence polarization | inhibition, % at 9.51 µM | 930 tested, 44% active;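 active = inhibition above a limit from the primary screen, the mean over all compounds plus 3 SD, cut at about 19% in these data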;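 also: 0% = median of active Fam108b wells and 100% = catalytically dead S170A mutant; inhibitors free the probe so polarization falls as inhibition rises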
GSTO1 inh conf – GSTO1 (human) inhibition, confirmation | shares compounds with GSTO1 counter | recombinant GSTO1, probe fluorescence polarization | inhibition, % at 5.96 µM | 2,400 tested, 54% active | AID 2176;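 active = inhibition above the primary screen's cutoff, its mean inhibition plus 3 SD, cut at about 35% in these data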;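 also: loss of polarization as inhibitors block binding of rhodamine sulfonate ester activity probe; 0% = GSTO1 with DMSO and 100% = wells lacking GSTO1 enzyme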
GSTO1 recomb ABPP – GSTO1 (human) inhibition by gel ABPP; shares compounds with GSTO1 counter; recombinant GSTO1, gel ABPP SE-Rh probe fluorescence; inhibition, % at 1 µM; 130 tested, 30% active; AID 463110;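 active = inhibition of the enzyme GSTO1 above about 75%, limit read from the data; inactive = inhibition below that limit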
LYPLA1 conf – counter-screen for PME1 inhibitors: confirmation of human LYPLA1 inhibitors. shares compounds with LYPLA1 counter. recombinant LYPLA1, FP-Rh probe fluorescence polarization. inhibition, % at 5.9 µM. 480 tested, 69% active. AID 2233;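 active = mean inhibition across replicates above the hit cutoff set in the primary screen, cut at about 15% in these data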;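 also: loss of FP-Rh probe labeling of LYPLA1 seen as lower polarization; 0% = LYPLA1 with DMSO and 100% = wells lacking LYPLA1 enzyme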
LYPLA2 confirm – LYPLA2 (human) inhibition, confirmation counter-screen; shares compounds with LYPLA2 counter; recombinant LYPLA2, FP-Rh probe fluorescence polarization; inhibition, % at 5.9 µM; 1,100 tested, 72% active;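 active = mean inhibition across replicates above the hit cutoff set in the primary screen, cut at about 26% in these data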;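 also: blocked labeling of the enzyme by serine hydrolase FP-Rh probe lowers polarization; 0% = enzyme with DMSO and 100% = wells lacking LYPLA2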
PAD4 FP conf – PAD4 (human) inhibition, confirmed; AID 488796; recombinant PAD4, RCA probe fluorescence polarization; 1,200 tested, 28% active; shares compounds with PAD4 inh; inhibition, % at 6.36 µM;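 active = mean inhibition across replicates above the hit cutoff set by the earlier primary screen, cut at about 15% in these data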;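 also: inhibitors block active-site labeling by the probe so polarization falls; 0% = PAD4 with probe and DMSO and 100% = probe without PAD4 enzyme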
* = called active by the depositor; / = no result shown; + = active, no number.

SMILES	PME-1 primary	LYPLA1 counter	GSTO1 counter	LYPLA2 counter	Fam108B counter	PAD4 inh	GSTO1 inh conf	others
C=CCn1c(NS(=O)(=O)c2ccccc2)c(S(=O)(=O)c2ccc(C)cc2)c2nc3ccccc3nc21	33*	80*	101*	82*	74*	76*	88*	Fam108b inh conf=5;LYPLA1 conf=66*;LYPLA2 confirm=90*;PAD4 FP conf=14
Cc1cc(C)c(S(=O)(=O)/N=C2/C=C(Sc3ncn[nH]3)C(=O)c3ccccc32)cc1C	31*	2	84*	36*	52*	30*	87*	Fam108b inh conf=28*;LYPLA2 confirm=33*;PAD4 FP conf=5
O=c1c(Cl)c(NCc2ccccc2)cnn1C12CC3CC(CC(C3)C1)C2	-3	2	4	10	0	0	/
Nc1c(C(=O)N2CCCCC2)sc2nc3c(cc12)CCCC3	6	-4	3	3	-1	0	/
O=C1OC(Nc2cc(Br)cc3cccnc23)c2ccccc21 (centres undefined)	28*	11	86*	17	47*	61*	/	Fam108b inh conf=7;PAD4 FP conf=-6
Cn1nc(-c2ccc(Cl)cc2)nc2c(=O)n(C)c(=O)nc1-2	37*	85*	91*	90*	71*	75*	92*	Fam108b inh conf=73*;LYPLA1 conf=85*;LYPLA2 confirm=89*
Cc1cc(C)nc(N/N=C/C2=C(O)CC(c3ccc(F)cc3)CC2=O)n1 (centres undefined)	0	1	7	2	-1	-5	/
COc1cc(NC(C)CCCN)c2ncccc2c1 (centres undefined)	6	4	47*	4	0	35*	8	PAD4 FP conf=-4
CCCCN(C(=O)CSc1nnnn1C)c1c(N)n(Cc2ccccc2)c(=O)[nH]c1=O	8	4	-2	8	-1	4	/
Cc1ccc(C)c(NC(=O)CSc2nnc(-c3n[nH]c4ccccc34)o2)c1	-12	-3	39*	-5	-3	-4	29
COc1ccc(OC)c(-c2c3cc(O)c(=O)cc-3oc3cc(O)c(O)cc23)c1	59*	85*	50*	77*	73*	55*	73*	Fam108b inh conf=110*;LYPLA1 conf=-22;LYPLA2 confirm=-83;PAD4 FP conf=+
Cc1ccc2c(c1)c1c3n2CCN(C(=O)CN2CCN(C)CC2)C3CCC1 (centres undefined)	3	1	11	4	-3	3	/
CCOC(=O)c1ccc2c(c1)C1C=CCC1C(C(=O)OCC)N2 (centres undefined)	8	-4	24	-2	7	-8	/
CCC(=O)N1CCN(C(=O)CC)C1c1ccccc1	-3	-1	4	2	1	-5	/
OCCNC(=S)Nc1ccc2nsnc2c1	24	14	85*	12	28*	28*	/	Fam108b inh conf=-1;PAD4 FP conf=6
Oc1ccc(/C=N/Nc2ccc(Cl)nn2)c(O)c1O	-3	-5	71*	1	23*	6	15	Fam108b inh conf=-8
CCOC(=O)C1CCCN(C(=O)C2c3ccccc3Oc3ccccc32)C1 (centres undefined)	66*	56*	46*	59*	41*	94*	5	Fam108b inh conf=6;LYPLA1 conf=5;LYPLA2 confirm=3;PAD4 FP conf=11
CC(=O)Nc1ccc(NC2=C/C(=N/S(=O)(=O)c3cccs3)c3ccccc3C2=O)cc1	22	-2	87*	8	41*	65*	86*	Fam108b inh conf=40*;PAD4 FP conf=45*
Cc1cc(=O)n(-c2ccc(O)cc2)[nH]1	7	0	73*	0	2	61*	8	PAD4 FP conf=-3
CCCNC1=C(N(C(C)=O)c2cccc(F)c2)C(=O)c2ccccc2C1=O	-1	-1	55*	0	6	18*	41*	PAD4 FP conf=-5
CC(=O)N(c1ccc2oc(=O)sc2c1)S(=O)(=O)c1cccs1	-5	1	27	3	3	12	/
Cn1c(-c2ccccc2)cnc1SCC(=O)N1CCCc2ccccc21	6	-8	3	-4	8	5	/
O=C1C(Nc2cccc(O)c2)=C(N2CCCCC2)C(=O)c2ccccc21	13	6	79*	8	20*	18*	63*	Fam108b inh conf=21*;PAD4 FP conf=13
CCN(CC)S(=O)(=O)c1cccc(C(=O)NCCCn2ccnc2)c1	3	-1	-4	8	1	0	/
CCOc1cccc(/C=N/NC(=S)Nc2cc(S(=O)(=O)N3CCOCC3)ccc2N2CCOCC2)c1O	32*	2	-66	34*	18*	3	/	Fam108b inh conf=13;LYPLA2 confirm=43*
SMILES	PME-1 primary	LYPLA1 counter	GSTO1 counter	LYPLA2 counter	Fam108B counter	PAD4 inh	GSTO1 inh conf	others
Cc1cc(O)ccc1N=Cc1c(C(F)(F)F)[nH][nH]c1=O	89*	71*	94*	86*	31*	98*	/	Fam108b inh conf=0;LYPLA1 conf=5;LYPLA2 confirm=6;PAD4 FP conf=2
CCc1ccc(S(=O)(=O)/N=C2\C=C(Nc3ccc(O)cc3)C(=O)c3ccccc32)cc1	40*	-12	87*	4	20*	52*	87*	Fam108b inh conf=17;PAD4 FP conf=50*
CCN(CC)c1ccc(C(=O)Nn2cnc3ccccc3c2=O)cc1	0	-1	-3	1	0	1	/
CCOc1ccc(-c2csc(/C(C#N)=C\c3ccc(O)c([N+](=O)[O-])c3)n2)cc1	26	6	43*	11	25*	-1	54*	Fam108b inh conf=6
O=C(CSC1=NCCS1)NC(NC(=O)CSC1=NCCS1)c1ccccc1	-3	5	-27	2	3	-2	/
Cc1nn(-c2ccccc2)c(C)c1C(=O)N1CCN(S(=O)(=O)c2ccccc2)CC1	5	4	/	1	/	-1	/
Cc1ccc(-c2c(C)sc3nc[nH]c(=O)c23)cc1C	-3	-1	3	3	-2	4	/
CCc1ccc(CNc2ccc(O)cc2)cc1	38*	6	86*	13	37*	15*	4	Fam108b inh conf=14;PAD4 FP conf=3
O=C1NC(=S)N/C1=C/c1cc2c(cc1[N+](=O)[O-])OCO2	15	-3	83*	-9	47*	-7	34	Fam108b inh conf=12
Cc1cc(C)cc(C(=O)NC(=S)Nc2ccc3c(c2)OCCO3)c1	-3	-6	-8	-14	-2	-5	/
CCOc1ccc2c(c1)C(C)=CC(C)(C)N2	2	4	/	-3	/	-7	/
